Measured values from PubChem BioAssay AID2534 (National Center for Advancing Translational Sciences (NCATS), 2010).
Records with an inconclusive call do not appear. The call rests on the fitted dose curve; in most records, active means well fitted curve in the direction sought with a large enough effect; inconclusive means small, poorly fitted or top-dose-only effect, or effect the other way, or another doubt; inactive means no such curve, though single readings can be large or run the other way.

Biological target: Pyruvate kinase PKLR (Homo sapiens) (UniProt P30613)
Sequence (P30613 whole entry, looked up): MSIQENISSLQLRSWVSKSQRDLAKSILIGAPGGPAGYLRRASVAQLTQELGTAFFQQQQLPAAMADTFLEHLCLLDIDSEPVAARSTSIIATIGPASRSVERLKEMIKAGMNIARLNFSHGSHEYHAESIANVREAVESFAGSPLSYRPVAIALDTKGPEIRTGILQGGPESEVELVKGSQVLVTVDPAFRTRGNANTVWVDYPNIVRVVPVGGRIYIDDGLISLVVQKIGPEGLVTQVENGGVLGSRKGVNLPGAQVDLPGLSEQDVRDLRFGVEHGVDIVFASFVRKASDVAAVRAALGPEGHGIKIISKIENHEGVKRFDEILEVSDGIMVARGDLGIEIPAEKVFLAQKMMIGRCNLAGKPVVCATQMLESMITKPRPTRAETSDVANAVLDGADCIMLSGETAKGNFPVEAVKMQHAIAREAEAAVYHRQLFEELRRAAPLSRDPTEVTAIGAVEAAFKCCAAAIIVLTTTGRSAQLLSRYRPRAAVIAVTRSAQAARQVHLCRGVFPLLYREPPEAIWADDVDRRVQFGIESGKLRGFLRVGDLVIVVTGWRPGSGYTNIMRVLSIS
Assay: Secondary Concentration-Response Assay for Activators of Human Reticulocyte Pyruvate Kinase: for Probe SAR
Conditions: purified hPK-R, ATP production, Kinase-Glo luminescence; series mostly up to 57.5 µM; activity change, negative = inhibition: at the top concentration
Excerpt: NIH Chemical Genomics Center [NCGC]
Wael M. Rabeh, Lyudmila Nedyalkova and Hee-Wan Park [Structural Genomics Consortium, 100 College St. Toronto, Ontario, Canada]
Human pyruvate kinase reticulocyte (hPK-R) enzyme was supplied as a highly purified (>95% pure) preparation from Structural Genomics Consortium in Toronto (Ontario, Canada) and assayed for its ability to generate ATP from ADP using phosphoenolpyruvate (PEP) as a substrate. ATP generation was detected in a coupled reaction by luciferase-mediated luminescence, an ATP-dependent process. Pyruvate kinase substrates, PEP and ADP, were present in the assay at Km and approximately 10-fold below Km respectively. The enzyme was assayed at an intermediate level of activity to screen for both inhibitors and activators.
NCGC Assay Protocol Summary for R-isoform
Three uL of substrate mix (at r.t.) in assay buffer (50 mM Imidazole pH7.2, 50 mM KCl, 7 mM MgCl2, 0.01% Tween 20, 0.05% BSA) was dispensed into white solid bottom 1,536 well microtiter plates so that the final concentrations of substrates in the assay were 0.1 mM ADP and 0.5 mM PEP. 23 nL of compound were delivered by a pin tool and 1 uL of enzyme mix (final concentration of 0.1 nM) in assay buffer (4 degree Celsius) was added. Plates were incubated at room temperature for 1 hour. Two uL of detection mix (Kinase-Glo, Promega; at 4 degree Celsius protected from light) was added and luminescence read by a ViewLux (Perkin Elmer) at 1 second exposure/plate. Data were normalized to the uninhibited (row 31). Additionally, a no enzyme and 5-fold enzyme control was dispensed in row 32, split equally between the two conditions.

Activity change, negative = inhibition, inactive:
Cc1cc(N2C(=O)c3ccccc3C2=O)no1 -6.05%
Cc1ccc(NS(=O)(=O)c2ccc3c(c2)n(C)c(=O)n3C)cc1C 12.9%
COc1cc(N2C(=O)c3ccccc3C2=O)c2ncccc2c1 9.59%
O=C1c2ccccc2C(=O)N1c1cccc(Cl)c1 3.13%
O=C1c2ccccc2C(=O)N1c1cccnc1 -5.55%
O=C1c2ccccc2C(=O)N1c1ccncc1 4.7%
Cc1ccc(Cl)cc1NS(=O)(=O)c1cc2c(cc1F)NC(=O)CC2 -16.4%
O=C1CCc2cc(S(=O)(=O)Nc3ccccc3-c3ccccc3)ccc2N1 0.876%
CC(C)Nc1cccc(S(=O)(=O)N2CCCN(S(=O)(=O)c3ccc4c(c3)OCCO4)CC2)c1 15.9%
O=C1c2ccccc2C(=O)N1c1ccccn1 3.08%
